Assay results reported in PubChem BioAssay (NCI).
Compounds without any hit were thinned out: in the full panel of roughly 83,000, 20% have a hit.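 Growth was measured after 48 h exposure to one concentration of compound in 96-well plates. Values under 10 count as active.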 Values without a mark were called inactive. The source made the active and inactive calls.

Legend:
Assay in all cases: NCI-60 one-dose screen, 48 h (100 = growth as untreated, 0 = no growth, -100 = all killed)
Settings in all cases: 10 µM unless noted
[1] = tested on: RPMI-8226 leukemia
[2] = tested on: OVCAR-8 ovarian
[3] = tested on: OVCAR-5 ovarian
[4] = tested on: OVCAR-4 ovarian
[5] = tested on: SK-OV-3 ovarian
[6] = tested on: IGROV1 ovarian
[7] = tested on: OVCAR-3 ovarian
[8] = tested on: HS 578T breast
[9] = tested on: NCI/ADR-RES ovarian

Question: For COc1ccc2cnc(N)c(C#Cc3cc(C(=O)Nc4ccc(CN5CCN(C)CC5)c(C(F)(F)F)c4)cnc3C)c2c1, which growth [1] is on record?
Answer: 48.1%

Question: And the growth [2]?
Answer: 75.4%

Question: And the growth [3]?
Answer: -39.3% (active)

Question: What about the growth [4] of the same compound?
Answer: 58.2%

Question: What about the growth [5] of the same compound?
Answer: 69.4%

Question: And the growth [6]?
Answer: 28.8%

Question: And the growth [7]?
Answer: 93%

Question: And the growth [8]?
Answer: -16.3% (active)

Question: What about the growth [9] of the same compound?
Answer: 78.1%

Question: Which growth [1] does the source give for O=C(Nc1cccc(Cn2c(=O)[nH]c3ccc(Oc4ncccn4)cc3c2=O)c1)c1cc(Cl)cc(Cl)c1 here?
Answer: 60.9%

Question: And the growth [2]?
Answer: 51.4%

Question: And the growth [3]?
Answer: 70%

Question: What about the growth [4] of the same compound?
Answer: 41.5%

Question: What about the growth [5] of the same compound?
Answer: 66.5%

Question: And the growth [6]?
Answer: 49%

Question: And the growth [7]?
Answer: 81.2%

Question: And the growth [8]?
Answer: 56.7%

Question: And the growth [9]?
Answer: 86.3%

Question: How did the growth [1] turn out when Cc1ncc(C(=O)Nc2ccc(CN3CCN(C)CC3)c(C(F)(F)F)c2)cc1C#Cc1cnc(NC2CC2)c2ncccc12 was run?
Answer: -41.1% (active)

Question: And the growth [2]?
Answer: -91.7% (active)

Question: And the growth [3]?
Answer: -91.1% (active)

Question: And the growth [4]?
Answer: -60.5% (active)

Question: What about the growth [5] of the same compound?
Answer: 43.3%

Question: What about the growth [6] of the same compound?
Answer: -80.4% (active)

Question: What about the growth [7] of the same compound?
Answer: -90.4% (active)

Question: And the growth [8]?
Answer: 43%

Question: What about the growth [9] of the same compound?
Answer: -41.9% (active)

Question: C=CCN(C)C was tested. Which growth [1] did it give?
Answer: 117%

Question: And the growth [2]?
Answer: 106%

Question: And the growth [3]?
Answer: 109%

Question: What about the growth [4] of the same compound?
Answer: 115%

Question: What about the growth [5] of the same compound?
Answer: 115%

Question: What about the growth [6] of the same compound?
Answer: 104%

Question: What about the growth [7] of the same compound?
Answer: 118%

Question: What about the growth [8] of the same compound?
Answer: 98.1%

Question: What about the growth [9] of the same compound?
Answer: 106%

Question: Which growth [1] does the source give for COc1cc2c(c(OC)c1OC)C(=O)CC(c1cccc(C(=O)Nc3cccc(Br)c3)c1)O2 (configuration not stated) here?
Answer: 46.8%

Question: And the growth [2]?
Answer: 55%

Question: And the growth [3]?
Answer: 95.7%

Question: And the growth [4]?
Answer: 82.7%

Question: And the growth [5]?
Answer: 82%

Question: And the growth [6]?
Answer: 83%

Question: What about the growth [7] of the same compound?
Answer: 87.7%

Question: And the growth [8]?
Answer: 91.5%

Question: And the growth [9]?
Answer: 84.7%

Question: Which results are given for CCC(C)(CC)c1ccc(O)c(C)c1?
Answer: growth [1]: 98.8%; growth [2]: 109%; growth [3]: 109%; growth [4]: 109%; growth [5]: 93.4%; growth [6]: 106%; growth [7]: 116%; growth [8]: 101%; growth [9]: 102%

Question: How did the growth [1] turn out when COc1cc(OC)c(/C=C/c2ccc3ccccc3[n+]2C)c(OC)c1 was run?
Answer: -20.9% (active)

Question: And the growth [2]?
Answer: 9.25% (active)

Question: What about the growth [3] of the same compound?
Answer: 22.3%

Question: What about the growth [4] of the same compound?
Answer: 28.8%

Question: What about the growth [5] of the same compound?
Answer: 27.1%

Question: What about the growth [6] of the same compound?
Answer: 14.8%

Question: And the growth [7]?
Answer: 1.43% (active)

Question: And the growth [8]?
Answer: 34.4%

Question: And the growth [9]?
Answer: 97.4%

Question: CN1CCN(Cc2ccc(NC(=O)c3cncc(C#Cc4c(N)ncc5ccc(F)cc45)c3)cc2C(F)(F)F)CC1 was tested. Which growth [1] did it give?
Answer: 5.38% (active)

Question: What about the growth [2] of the same compound?
Answer: 53.8%

Question: And the growth [3]?
Answer: -84.6% (active)

Question: And the growth [4]?
Answer: 36.1%

Question: And the growth [5]?
Answer: 60%

Question: And the growth [6]?
Answer: 11%

Question: And the growth [7]?
Answer: 63.2%

Question: And the growth [8]?
Answer: -8.53% (active)

Question: What about the growth [9] of the same compound?
Answer: 48.2%

Question: How did the growth [1] turn out when COc1ccccc1C(=O)Nc1cccc(-c2cc(=O)c3c(OC)c(OC)c(OC)cc3o2)c1 was run?
Answer: 6.75% (active)

Question: What about the growth [2] of the same compound?
Answer: 38.7%

Question: And the growth [3]?
Answer: 81.2%

Question: And the growth [4]?
Answer: 59.1%

Question: And the growth [5]?
Answer: 100%

Question: And the growth [6]?
Answer: 42.9%

Question: What about the growth [7] of the same compound?
Answer: 51.3%

Question: What about the growth [8] of the same compound?
Answer: 23.6%

Question: What about the growth [9] of the same compound?
Answer: 58.3%

Question: Which results are given for CCOC(=O)C(C)C(C)(O)c1ccccc1 (configuration not stated)?
Answer: growth [1]: 89.9%; growth [2]: 107%; growth [3]: 104%; growth [4]: 89.6%; growth [5]: 102%; growth [6]: 101%; growth [7]: 107%; growth [8]: 98.4%; growth [9]: 99.5%

Question: Which results are given for O=C(CN1C(=O)NC(c2ccccc2)(c2ccccc2)C1=O)c1ccc(N2CCCC2)cc1?
Answer: growth [1]: 70.1%; growth [2]: 83.4%; growth [3]: 101%; growth [4]: 72.8%; growth [5]: 96.7%; growth [6]: 85.5%; growth [7]: 103%; growth [8]: 87.7%; growth [9]: 67.2%

Question: Which growth [1] does the source give for COC(=O)C1CC(=O)N(C(=O)Nc2ccc(Cl)cc2Cl)C1 (configuration not stated) here?
Answer: 98.9%

Question: What about the growth [2] of the same compound?
Answer: 99.1%

Question: What about the growth [3] of the same compound?
Answer: 101%

Question: What about the growth [4] of the same compound?
Answer: 117%

Question: What about the growth [5] of the same compound?
Answer: 88.4%

Question: What about the growth [6] of the same compound?
Answer: 107%

Question: And the growth [7]?
Answer: 111%

Question: And the growth [8]?
Answer: 82.9%

Question: And the growth [9]?
Answer: 99.6%

Question: Which growth [1] does the source give for CN1NC(c2ccccc2)NN(C)C1=O here?
Answer: 105%

Question: And the growth [2]?
Answer: 103%

Question: What about the growth [3] of the same compound?
Answer: 109%

Question: And the growth [4]?
Answer: 101%

Question: What about the growth [5] of the same compound?
Answer: 104%

Question: What about the growth [6] of the same compound?
Answer: 109%

Question: And the growth [7]?
Answer: 112%

Question: What about the growth [8] of the same compound?
Answer: 113%

Question: What about the growth [9] of the same compound?
Answer: 101%

Question: For CCCCCCCCCC(C)NC(=O)CCl (configuration not stated), which growth [1] is on record?
Answer: 97.6%

Question: What about the growth [2] of the same compound?
Answer: 88.3%

Question: And the growth [3]?
Answer: 107%

Question: What about the growth [4] of the same compound?
Answer: 89.4%

Question: And the growth [5]?
Answer: 103%

Question: What about the growth [6] of the same compound?
Answer: 25.6%

Question: And the growth [7]?
Answer: 89.3%

Question: And the growth [8]?
Answer: 102%

Question: What about the growth [9] of the same compound?
Answer: 101%

Question: What does the source list for O=C(O)/C(Br)=C/c1c[nH]c2ccc(Br)cc12?
Answer: growth [1]: 114%; growth [2]: 106%; growth [3]: 90.6%; growth [4]: 59.7%; growth [5]: 171%; growth [6]: 98.2%; growth [7]: 105%; growth [8]: 105%; growth [9]: 102%

Question: With Nc1cc(N)c2nc(-c3ccccc3)c(NCCc3ccc(Cl)c(Cl)c3)nc2c1 as the compound, how does the growth [1] read?
Answer: -60.6% (active)

Question: And the growth [2]?
Answer: -90.6% (active)

Question: What about the growth [3] of the same compound?
Answer: -76.9% (active)

Question: What about the growth [4] of the same compound?
Answer: -85.5% (active)

Question: What about the growth [5] of the same compound?
Answer: -80.7% (active)

Question: What about the growth [6] of the same compound?
Answer: -77.8% (active)

Question: What about the growth [7] of the same compound?
Answer: -91.2% (active)

Question: What about the growth [8] of the same compound?
Answer: -22.7% (active)

Question: And the growth [9]?
Answer: -54.3% (active)

Question: What does the source list for Cc1ccc(C(=O)Nc2ccc(CN3CCN(C)CC3)c(C(F)(F)F)c2)cc1C#Cc1cnc(N)c2ccc(C#N)cc12?
Answer: growth [1]: 20.2%; growth [2]: 27.8%; growth [3]: 98.4%; growth [4]: 48.8%; growth [5]: 2.3% (active); growth [6]: 16.3%; growth [7]: 61.2%; growth [8]: 47.4%; growth [9]: 49.8%

Question: COc1cccc(CNC(=O)c2cccc(C3CC(=O)c4c(cc(OC)c(OC)c4OC)O3)c2)c1 (configuration not stated) was tested. Which growth [1] did it give?
Answer: 32.9%

Question: And the growth [2]?
Answer: 67.1%

Question: And the growth [3]?
Answer: 89.1%

Question: What about the growth [4] of the same compound?
Answer: 78.3%

Question: What about the growth [5] of the same compound?
Answer: 81.7%

Question: What about the growth [6] of the same compound?
Answer: 46.5%

Question: And the growth [7]?
Answer: 12.6%

Question: And the growth [8]?
Answer: 102%

Question: What about the growth [9] of the same compound?
Answer: 41.7%
